Assay results: the supplement of paper PMC8728848
About 410 targets per protein were measured; listed, in parts, are those with the strongest signals and a random draw of the rest.

Legend:
Test in all cases: glycan array binding signal (z-score within array); higher = stronger binding
Settings in all cases: glycan notation: IUPAC condensed, linker removed
[1] = target: Fuc(a1-2)Gal(b1-3)GlcNAc(b1-3)GalNAc
Outline: (§1)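 Glycan array binding is given as a within-array Z-score, which can be read as non-binding when negative. The arrays, 3228 of them, came from the Consortium for Functional Glycomics database and were retained only where the protein sequence was available. Z-scores were averaged across arrays of the same protein sequence at different concentrations or buffers and across linkers.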

[2] = target: Fuc(a1-2)Gal(b1-3)[Fuc(a1-4)]GlcNAc(b1-2)Man(a1-3)[Fuc(a1-2)Gal(b1-3)[Fuc(a1-4)]GlcNAc(b1-2)Man(a1-3)]Man(b1-4)GlcNAc(b1-4)GlcNAc
Outline: as §1

[3] = target: Fuc(a1-2)Gal(b1-4)GlcNAc(b1-3)GalNAc
Outline: as §1

[4] = target: Fuc(a1-2)Gal(b1-4)GlcNAc(b1-3)[Fuc(a1-2)Gal(b1-4)GlcNAc(b1-6)]GalNAc
Outline: as §1

[5] = target: Fuc(a1-2)Gal(b1-4)GlcNAc(b1-3)[Fuc(a1-3)[Gal(b1-4)]GlcNAc(b1-6)]Gal(b1-4)Glc
Outline: as §1

[6] = target: Fuc(a1-2)[Gal(a1-3)]Gal(b1-3)GlcNAc(b1-2)Man(a1-3)[Fuc(a1-2)[Gal(a1-3)]Gal(b1-3)GlcNAc(b1-2)Man(a1-6)]Man(b1-4)GlcNAc(b1-4)GlcNAc
Outline: as §1

[7] = target: Fuc(a1-2)[Gal(a1-3)]Gal(b1-4)Glc
Outline: as §1

[8] = target: Fuc(a1-2)[Gal(a1-3)]Gal(b1-4)GlcNAc(b1-3)[Fuc(a1-2)[Gal(a1-3)]Gal(b1-4)GlcNAc(b1-6)]GalNAc
Outline: as §1

[9] = target: Fuc(a1-2)[Gal(a1-3)]Gal(b1-4)GlcNAc(b1-6)GalNAc
Outline: as §1

[10] = target: Fuc(a1-2)[GalNAc(a1-3)]Gal(b1-4)GlcNAc(b1-2)Man
Outline: as §1

[11] = target: Fuc(a1-3)[Gal3S(b1-4)]GlcNAc
Outline: as §1

[12] = target: Fuc(a1-3)[GalNAc(b1-4)]GlcNAc
Outline: as §1

Fuc(a1-4)GlcNAc = target: Fuc(a1-4)GlcNAc
Outline: as §1

[13] = target: Gal(a1-3)[Gal(a1-4)]Gal(b1-4)GlcNAc
Outline: as §1

[14] = target: Gal(b1-3)GlcNAc(b1-3)Gal(b1-4)GlcNAc(b1-2)[Gal(b1-3)GlcNAc(b1-3)Gal(b1-4)GlcNAc(b1-6)]Man(a1-6)[Gal(b1-3)GlcNAc(b1-3)Gal(b1-4)GlcNAc(b1-2)Man(a1-3)]Man(b1-4)GlcNAc(b1-4)[Fuc(a1-6)]GlcNAc
Outline: as §1

[15] = target: Gal(b1-3)[Neu5Ac(a2-6)]GalNAc
Outline: as §1

[16] = target: Gal(b1-3)[Neu5Ac(b2-6)]GalNAc
Outline: as §1

[17] = target: Gal(b1-4)GlcNAc(a1-6)Gal(b1-4)GlcNAc
Outline: as §1

[18] = target: Gal(b1-4)GlcNAc(b1-2)[Gal(b1-4)GlcNAc(b1-4)]Man(a1-3)[Gal(b1-4)GlcNAc(b1-2)[Gal(b1-4)GlcNAc(b1-6)]Man(a1-6)]Man(b1-4)GlcNAc(b1-4)GlcNAc
Outline: as §1

[19] = target: Gal(b1-4)GlcNAc(b1-2)[Gal(b1-4)GlcNAc(b1-4)]Man(a1-3)[GlcNAc(b1-4)][Gal(b1-4)GlcNAc(b1-2)[Gal(b1-4)GlcNAc(b1-6)]Man(a1-6)]Man(b1-4)GlcNAc(b1-4)GlcNAc
Outline: as §1

[20] = target: Gal(b1-4)GlcNAc(b1-3)Gal(b1-4)GlcNAc(b1-3)Gal(b1-4)GlcNAc(b1-3)Gal(b1-4)GlcNAc(b1-3)Gal(b1-4)GlcNAc(b1-2)Man(a1-3)[Gal(b1-4)GlcNAc(b1-3)Gal(b1-4)GlcNAc(b1-3)Gal(b1-4)GlcNAc(b1-3)Gal(b1-4)GlcNAc(b1-3)Gal(b1-4)GlcNAc(b1-2)Man(a1-6)]Man(b1-4)GlcNAc(b1-4)[Fuc(a1-6)]GlcNAc
Outline: as §1

[21] = target: Gal(b1-4)GlcNAc(b1-3)Gal(b1-4)GlcNAc(b1-3)[Gal(b1-4)GlcNAc(b1-3)Gal(b1-4)GlcNAc(b1-6)]GalNAc
Outline: as §1

Gal3S(b1-4)Glc6S = target: Gal3S(b1-4)Glc6S
Outline: as §1

Gal6P(b1-4)GlcNAc = target: Gal6P(b1-4)GlcNAc
Outline: as §1

[22] = target: Glc(a1-6)Glc(a1-6)Glc(a1-6)Glc
Outline: as §1

B1: MSMEG3662-2a (Mycobacterium smegmatis), A0QYH7_MYCS2 (protein)
chain: MGDTLTAGQKLERGGSLQSGNGAYTLTLQDDGNLVLYARDKAVWSTGTNGQDVVRAEVQTDGNFVLYTAEKPVWHTDTKGKKEVKLVLQDDRNLVLYAKDGPAWSSKTDTTEPPPPAPEPEKEAEVAPAAAEEAAPAPVAEPAPAEPAPAAPPPAPPAPRTYTVVSGDTLWAIAERFYGDGSKYQQIADASGIANPDLIHPGQVLTIP
**Q.** For B1, which “glycan array binding signal (z-score)” value [1] is on record?
**A.** The value was -0.084.

**Q.** And the “glycan array binding signal (z-score)” value [2]?
**A.** The value was 0.02.

**Q.** What about the “glycan array binding signal (z-score)” value [3] of the same binder?
**A.** Its value is 0.35.

**Q.** What about the “glycan array binding signal (z-score)” value [4] of the same binder?
**A.** The value was -0.023.

**Q.** What about the “glycan array binding signal (z-score)” value [5] of the same binder?
**A.** The value was -0.103.

**Q.** What about the “glycan array binding signal (z-score)” value [6] of the same binder?
**A.** Its value is -0.102.

**Q.** And the “glycan array binding signal (z-score)” value [7]?
**A.** The value was -0.24.

**Q.** What about the “glycan array binding signal (z-score)” value [8] of the same binder?
**A.** Its value is 0.285.

**Q.** And the “glycan array binding signal (z-score)” value [9]?
**A.** The value was -0.124.

**Q.** What about the “glycan array binding signal (z-score)” value [10] of the same binder?
**A.** The value was -0.046.

**Q.** What about the “glycan array binding signal (z-score)” value [11] of the same binder?
**A.** Its value is -0.028.

**Q.** What about the “glycan array binding signal (z-score)” value [12] of the same binder?
**A.** Its value is 0.413.

**Q.** What about the “glycan array binding signal (z-score)” value (Fuc(a1-4)GlcNAc) of the same binder?
**A.** Its value is 11.1.

**Q.** And the “glycan array binding signal (z-score)” value [13]?
**A.** Its value is -0.039.

**Q.** What about the “glycan array binding signal (z-score)” value [14] of the same binder?
**A.** Its value is 0.25.

**Q.** And the “glycan array binding signal (z-score)” value [15]?
**A.** Its value is -0.105.

**Q.** And the “glycan array binding signal (z-score)” value [16]?
**A.** The value was 0.064.

**Q.** And the “glycan array binding signal (z-score)” value [17]?
**A.** The value was -0.067.

**Q.** What about the “glycan array binding signal (z-score)” value [18] of the same binder?
**A.** The value was -0.118.

**Q.** What about the “glycan array binding signal (z-score)” value [19] of the same binder?
**A.** Its value is -0.186.

**Q.** What about the “glycan array binding signal (z-score)” value [20] of the same binder?
**A.** The value was 0.159.

**Q.** And the “glycan array binding signal (z-score)” value [21]?
**A.** The value was 0.038.

**Q.** What about the “glycan array binding signal (z-score)” value (Gal3S(b1-4)Glc6S) of the same binder?
**A.** The value was -0.107.

**Q.** What about the “glycan array binding signal (z-score)” value (Gal6P(b1-4)GlcNAc) of the same binder?
**A.** Its value is -0.205.

**Q.** What about the “glycan array binding signal (z-score)” value [22] of the same binder?
**A.** Its value is -0.182.
